Consider 12 molecules from ChEMBL document CHEMBL3988442, “University of Dundee, Small-Polar-MMV Screening Library” (2021).

Parameters in all cases: scale not given: direction of the effect not stated beside the values
Assay [1] has as its target Protein translocase subunit SecA (Escherichia coli (strain K12)) (UniProt P10408). In words: Assay to Identify E. coli SecA ATPase Inhibitors. Type of assay: functional. As to conditions: 30 µM.
The target of assay [2] is T1, Ubiquitin-activating enzyme e1, putative (Leishmania donovani (strain BPK282A1)) (UniProt E9BSI1).
T1 sequence (whole entry): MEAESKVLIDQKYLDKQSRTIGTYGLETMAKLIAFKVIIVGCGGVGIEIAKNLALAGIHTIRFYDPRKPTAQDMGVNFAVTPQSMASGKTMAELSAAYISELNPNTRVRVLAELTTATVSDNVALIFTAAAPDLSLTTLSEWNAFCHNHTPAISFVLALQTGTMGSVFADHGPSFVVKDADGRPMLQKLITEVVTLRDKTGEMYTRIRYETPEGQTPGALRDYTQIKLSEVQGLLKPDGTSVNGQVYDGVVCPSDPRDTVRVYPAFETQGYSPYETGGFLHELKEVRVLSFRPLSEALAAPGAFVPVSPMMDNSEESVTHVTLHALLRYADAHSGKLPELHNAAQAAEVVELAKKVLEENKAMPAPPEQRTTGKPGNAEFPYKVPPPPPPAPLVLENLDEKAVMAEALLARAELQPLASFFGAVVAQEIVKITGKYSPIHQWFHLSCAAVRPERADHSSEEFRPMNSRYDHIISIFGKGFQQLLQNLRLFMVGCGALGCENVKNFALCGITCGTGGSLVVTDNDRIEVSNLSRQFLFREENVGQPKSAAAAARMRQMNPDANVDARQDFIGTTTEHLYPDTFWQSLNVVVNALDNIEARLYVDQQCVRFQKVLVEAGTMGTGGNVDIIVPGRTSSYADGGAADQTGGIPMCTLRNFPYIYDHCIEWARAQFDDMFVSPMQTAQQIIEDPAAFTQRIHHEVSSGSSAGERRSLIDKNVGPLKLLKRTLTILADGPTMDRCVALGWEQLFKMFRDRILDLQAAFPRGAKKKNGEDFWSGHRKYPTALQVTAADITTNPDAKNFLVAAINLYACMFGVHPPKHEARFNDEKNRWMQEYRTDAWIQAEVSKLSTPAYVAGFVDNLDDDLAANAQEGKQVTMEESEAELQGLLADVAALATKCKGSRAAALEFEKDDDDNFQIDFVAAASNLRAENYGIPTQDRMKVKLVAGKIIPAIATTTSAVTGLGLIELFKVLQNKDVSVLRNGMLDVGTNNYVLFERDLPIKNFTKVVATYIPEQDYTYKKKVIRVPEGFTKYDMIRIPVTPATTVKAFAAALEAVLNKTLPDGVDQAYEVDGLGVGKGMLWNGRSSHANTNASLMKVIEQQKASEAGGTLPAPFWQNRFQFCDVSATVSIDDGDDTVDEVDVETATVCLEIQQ
In words: Leishmania donovani Ubiquitin Activating Enzyme (LdE1). Type of assay: functional. As to conditions: 30 µM.

Assay [3] concerns the target Sialic acid-binding Ig-like lectin 9 (Homo sapiens) (UniProt Q9Y336). The assay can be described thus: Hs-Siglec9 ALPHAscreen SOP 20170721. To be noted: 10 µM. (In general: In Alpha technology, singlet oxygen from a donor bead excites a nearby acceptor bead.)
Another assay relates to Trypanosoma cruzi. The assay can be described thus: Trypanosoma cruzi phosphomannomutase and mannose-1-phosphate guanylyltransferase assay. Format: functional. As to conditions: 10 µM.
The target of assay [4] is T2, Arginase-2, mitochondrial (Homo sapiens) (UniProt P78540).
T2 sequence (whole entry): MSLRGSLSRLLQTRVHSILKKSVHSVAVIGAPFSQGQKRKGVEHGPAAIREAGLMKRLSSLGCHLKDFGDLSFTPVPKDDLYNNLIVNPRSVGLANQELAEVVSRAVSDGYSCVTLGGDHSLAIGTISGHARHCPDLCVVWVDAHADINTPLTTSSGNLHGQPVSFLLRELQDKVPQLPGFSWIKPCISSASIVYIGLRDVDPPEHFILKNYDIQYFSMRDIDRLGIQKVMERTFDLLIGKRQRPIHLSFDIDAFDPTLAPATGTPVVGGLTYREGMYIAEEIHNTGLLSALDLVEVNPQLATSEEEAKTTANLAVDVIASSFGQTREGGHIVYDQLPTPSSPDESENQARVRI
The assay can be described thus: in vitro enzyme assay to detect the production of urea directly proportional to the activity of Arginase II. Further: in the data most compounds retested in dose-response had high values. Type of assay: functional. As to conditions: 33.3 µM.

For assay [5], the target named is T3, Proteasome subunit beta (Trypanosoma cruzi) (UniProt O96673).
T3 sequence (whole entry): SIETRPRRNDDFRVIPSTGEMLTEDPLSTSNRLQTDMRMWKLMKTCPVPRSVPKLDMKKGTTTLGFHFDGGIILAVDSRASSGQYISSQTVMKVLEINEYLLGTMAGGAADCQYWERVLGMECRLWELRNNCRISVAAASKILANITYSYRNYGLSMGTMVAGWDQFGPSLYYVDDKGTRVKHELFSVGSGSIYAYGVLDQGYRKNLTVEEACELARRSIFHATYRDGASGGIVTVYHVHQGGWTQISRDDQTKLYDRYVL
In words: Trypanosoma cruzi proteasome chymotrypsin-like activity (TcProtChymo) assay. Further: in the data most compounds retested in dose-response had high values. As to conditions: 9.37 µM. Type of assay: functional.

The species entered for another assay is Homo sapiens. In words: To identify inhibition of the IFN signalling (Jak-Stat) pathway via expression of an eGFP reporter gene under the control of an IFN-stimulated response element (ISRE) containing MxA promoter. Format: functional. As to conditions: 30 µM. On the technique in general: Reporter assays use an easily measured gene product as a stand-in for the process of interest.

Assay [6] deals with T4, Tyrosyl-tRNA synthetase, putative (Trypanosoma cruzi (strain CL Brener)) (UniProt Q4DSP6).
T4 sequence (whole entry): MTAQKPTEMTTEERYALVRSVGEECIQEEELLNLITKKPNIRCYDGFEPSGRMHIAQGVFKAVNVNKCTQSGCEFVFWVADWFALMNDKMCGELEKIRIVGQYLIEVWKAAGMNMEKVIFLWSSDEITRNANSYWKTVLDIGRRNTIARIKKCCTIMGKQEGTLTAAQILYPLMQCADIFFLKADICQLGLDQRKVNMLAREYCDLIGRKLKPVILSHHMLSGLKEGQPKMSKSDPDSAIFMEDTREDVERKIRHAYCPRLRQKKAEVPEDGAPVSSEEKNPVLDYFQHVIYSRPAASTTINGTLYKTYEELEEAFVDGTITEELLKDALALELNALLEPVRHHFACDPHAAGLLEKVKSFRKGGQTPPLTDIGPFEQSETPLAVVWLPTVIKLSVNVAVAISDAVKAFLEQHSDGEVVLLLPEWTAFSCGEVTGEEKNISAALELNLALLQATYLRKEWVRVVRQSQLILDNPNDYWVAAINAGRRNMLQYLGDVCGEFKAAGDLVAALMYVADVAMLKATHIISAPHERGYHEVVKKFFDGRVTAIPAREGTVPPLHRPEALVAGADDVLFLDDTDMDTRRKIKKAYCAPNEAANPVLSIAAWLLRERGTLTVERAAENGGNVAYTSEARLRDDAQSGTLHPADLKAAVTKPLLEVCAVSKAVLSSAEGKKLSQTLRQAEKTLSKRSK
The assay can be described thus: Trypanosoma cruzi tyrosyl tRNA synthetase (TcYRS) _High Tyrosine SOP. Further: in the data most compounds retested in dose-response had high values. Type of assay: functional. As to conditions: 30 µM.

The target of assay [7] is T4, Tyrosyl-tRNA synthetase, putative (Trypanosoma cruzi (strain CL Brener)). The assay can be described thus: Trypanosoma cruzi tyrosyl tRNA synthetase (TcYRS) SOP. Type of assay: functional. To be noted: 30 µM.
Assay [8] has as its target Chromo domain-containing protein 1 (Saccharomyces cerevisiae (strain ATCC 204508 / S288c) (Baker's yeast)) (UniProt P32657). In words: ScCHD-1 Enzyme Inhibition Assay. Further: in the data most compounds retested in dose-response had high values. Format: functional. As to conditions: 30 µM.

For part of these data: Measured potencies and affinities stand elsewhere.

Sequence of Chromo domain-containing protein 1 (Saccharomyces cerevisiae (strain ATCC 204508 / S288c) (Baker's yeast)) (P32657 whole entry, the tested form may be a part): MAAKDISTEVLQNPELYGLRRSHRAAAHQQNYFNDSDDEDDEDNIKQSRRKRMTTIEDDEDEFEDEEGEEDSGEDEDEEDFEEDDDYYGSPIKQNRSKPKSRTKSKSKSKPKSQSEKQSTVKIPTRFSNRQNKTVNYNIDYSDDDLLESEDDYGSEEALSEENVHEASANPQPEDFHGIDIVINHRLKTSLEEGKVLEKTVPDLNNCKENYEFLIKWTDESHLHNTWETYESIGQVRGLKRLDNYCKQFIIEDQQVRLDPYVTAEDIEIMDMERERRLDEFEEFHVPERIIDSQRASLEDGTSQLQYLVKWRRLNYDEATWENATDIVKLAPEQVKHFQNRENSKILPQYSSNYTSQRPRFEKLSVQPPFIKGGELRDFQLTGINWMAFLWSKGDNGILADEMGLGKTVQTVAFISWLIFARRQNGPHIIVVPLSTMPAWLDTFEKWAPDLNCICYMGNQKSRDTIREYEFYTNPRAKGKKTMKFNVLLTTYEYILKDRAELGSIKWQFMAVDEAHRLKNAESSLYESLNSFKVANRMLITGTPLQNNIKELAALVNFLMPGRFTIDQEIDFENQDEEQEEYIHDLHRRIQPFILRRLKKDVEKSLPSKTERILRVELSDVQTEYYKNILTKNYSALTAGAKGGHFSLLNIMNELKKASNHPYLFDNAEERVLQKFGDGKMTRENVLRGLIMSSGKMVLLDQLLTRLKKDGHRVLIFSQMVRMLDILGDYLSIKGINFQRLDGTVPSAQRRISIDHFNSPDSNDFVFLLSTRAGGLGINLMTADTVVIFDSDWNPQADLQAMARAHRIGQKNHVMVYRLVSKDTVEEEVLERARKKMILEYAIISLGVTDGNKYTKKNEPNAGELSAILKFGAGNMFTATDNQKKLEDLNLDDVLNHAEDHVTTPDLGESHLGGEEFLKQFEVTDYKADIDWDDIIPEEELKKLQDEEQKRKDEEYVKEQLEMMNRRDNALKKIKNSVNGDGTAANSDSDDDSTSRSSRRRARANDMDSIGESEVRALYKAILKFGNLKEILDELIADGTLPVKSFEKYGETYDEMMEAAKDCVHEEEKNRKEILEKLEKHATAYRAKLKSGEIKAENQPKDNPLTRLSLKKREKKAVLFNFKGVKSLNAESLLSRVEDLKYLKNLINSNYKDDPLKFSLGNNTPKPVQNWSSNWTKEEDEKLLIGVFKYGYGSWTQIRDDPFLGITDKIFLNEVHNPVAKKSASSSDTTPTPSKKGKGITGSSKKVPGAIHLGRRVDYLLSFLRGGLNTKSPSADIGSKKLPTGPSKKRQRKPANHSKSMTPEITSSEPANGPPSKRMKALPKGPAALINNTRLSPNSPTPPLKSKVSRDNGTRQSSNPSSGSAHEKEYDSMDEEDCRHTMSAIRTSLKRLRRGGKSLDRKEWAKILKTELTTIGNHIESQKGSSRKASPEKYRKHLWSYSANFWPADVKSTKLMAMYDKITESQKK
Sequence of Sialic acid-binding Ig-like lectin 9 (Homo sapiens) (Q9Y336 whole entry): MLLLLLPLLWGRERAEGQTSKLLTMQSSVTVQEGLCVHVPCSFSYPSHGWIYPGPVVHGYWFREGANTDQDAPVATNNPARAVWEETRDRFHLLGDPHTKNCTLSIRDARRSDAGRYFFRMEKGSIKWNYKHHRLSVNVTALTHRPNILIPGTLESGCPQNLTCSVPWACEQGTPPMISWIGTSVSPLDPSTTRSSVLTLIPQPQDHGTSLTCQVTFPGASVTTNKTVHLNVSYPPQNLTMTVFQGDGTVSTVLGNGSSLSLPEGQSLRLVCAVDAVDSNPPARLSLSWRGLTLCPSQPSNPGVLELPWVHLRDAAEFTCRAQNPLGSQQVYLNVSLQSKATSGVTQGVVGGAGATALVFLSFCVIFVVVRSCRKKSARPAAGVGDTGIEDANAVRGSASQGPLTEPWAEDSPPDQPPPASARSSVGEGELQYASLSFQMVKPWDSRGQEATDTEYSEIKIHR
Sequence of Protein translocase subunit SecA (Escherichia coli (strain K12)) (P10408 whole entry): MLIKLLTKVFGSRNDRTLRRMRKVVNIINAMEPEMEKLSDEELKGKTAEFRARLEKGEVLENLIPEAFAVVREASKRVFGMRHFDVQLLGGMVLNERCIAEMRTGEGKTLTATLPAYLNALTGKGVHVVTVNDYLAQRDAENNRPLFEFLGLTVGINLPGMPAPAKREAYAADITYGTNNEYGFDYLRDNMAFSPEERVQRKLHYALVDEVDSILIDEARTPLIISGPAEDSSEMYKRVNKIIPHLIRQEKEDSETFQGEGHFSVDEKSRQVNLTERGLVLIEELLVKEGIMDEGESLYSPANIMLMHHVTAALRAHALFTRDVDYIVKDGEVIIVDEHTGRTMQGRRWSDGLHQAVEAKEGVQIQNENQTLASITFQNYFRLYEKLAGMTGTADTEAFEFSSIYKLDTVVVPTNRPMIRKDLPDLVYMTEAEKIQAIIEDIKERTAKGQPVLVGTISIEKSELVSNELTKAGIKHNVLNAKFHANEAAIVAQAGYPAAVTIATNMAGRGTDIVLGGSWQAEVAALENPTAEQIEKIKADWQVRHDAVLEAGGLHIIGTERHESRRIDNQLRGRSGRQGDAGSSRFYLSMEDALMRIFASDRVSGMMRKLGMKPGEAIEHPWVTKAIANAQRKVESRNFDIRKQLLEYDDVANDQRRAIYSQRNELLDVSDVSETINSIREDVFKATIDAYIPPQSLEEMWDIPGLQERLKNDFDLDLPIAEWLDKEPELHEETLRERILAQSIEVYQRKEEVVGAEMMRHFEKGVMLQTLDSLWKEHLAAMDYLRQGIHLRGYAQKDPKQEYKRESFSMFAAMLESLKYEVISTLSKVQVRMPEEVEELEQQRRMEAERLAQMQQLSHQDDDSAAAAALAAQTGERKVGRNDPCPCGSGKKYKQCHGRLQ

As to `Cn1ccnc1CN1CCN(Cc2noc(-c3ccccc3)n2)CC1`, the Percent Effect is -3.61% in [1]; 10.7% in [2]; -0.35% in [3]; -6.02% in the assay with Trypanosoma cruzi; 3.99% in assay [4]; 7.55% in [5]. The Percent Effect was 13.5% in the assay listed under Homo sapiens, 3.68% in assay [6], 7.69% in [7] and -9.67% in assay [8].

In the case of `CC(C)CN1CCN(C(=O)NCc2cccnc2-n2cccn2)CC1`, the Percent Effect in [1] was -3.93%; in [2], 16%; in assay [3], -3.1%; in the assay on Trypanosoma cruzi, -6.02%; in assay [4], -2.22%; in assay [5], 10.4%. Moreover, the Percent Effect was 2.63% in the assay filed under Homo sapiens, 5.79% in assay [6], 7.69% in assay [7] and -11.7% in assay [8].

With `Cc1ccc(-c2nc(CN3CCc4c(ncn4C)C3)cs2)o1`, the Percent Effect in assay [1] was -4.38%; in assay [2] it was 2.56%; in assay [3] it was -16.5%; in the assay on Trypanosoma cruzi, 11.9%; in assay [4] it was -6.56%; in assay [5] it was 24.3%. For the same molecule, the Percent Effect in the assay listed under Homo sapiens worked out at 2.62%; in assay [6], 11%; in assay [7] it was 18.1%; in assay [8], 37.3%.

In the case of `COc1ccc(S(N)(=O)=O)cc1C(=O)N(C)Cc1cc(C)on1`, the Percent Effect was 1.97% in [1]; 20.5% in assay [2]; -20.8% in [3]; 1.41% in the assay on Trypanosoma cruzi; -2.87% in assay [4]; 16% in [5]. Also, the Percent Effect in the assay listed under Homo sapiens was 15.7%; in assay [6], 1.44%; in [7] it was 18.1%; in assay [8], -7.04%.

Consider `Cc1ccc(C(=O)N2Cc3c(CN4CCCCC4)nn(C)c3C2)cc1C`, for which the Percent Effect is -5.88% in assay [1]; -1.3% in assay [2]; -4.75% in assay [3]; -3.02% in the assay with Trypanosoma cruzi; -4.86% in [4]; 17.9% in [5]. Also, the Percent Effect in the assay listed under Homo sapiens was -26.6%; in [6], -11.1%; in [7], -12.8%; in assay [8], -3.91%.

As for `CC(C)c1cc(C(=O)N(C)Cc2cccc3ncccc23)n(C)n1`, the Percent Effect in assay [1] was -3.2%; in assay [2], 12%; in [3], 13.8%; in the assay with Trypanosoma cruzi, 0.986%; in [4], -1.77%; in assay [5], 13.1%. Moreover, the Percent Effect is 36.7% in the assay listed under Homo sapiens, 3.17% in assay [6], 12.5% in assay [7] and -26% in assay [8].

As to `Cc1ccc(C(O)CNCCn2cccn2)cc1C` (stereo not given), the Percent Effect was -4.43% in assay [1]; 2.67% in assay [2]; 5.78% in [3]; 0.803% in the assay with Trypanosoma cruzi; 1.33% in assay [4]; 2.97% in assay [5]. Further, the Percent Effect in the assay filed under Homo sapiens is 4.85%; in assay [6], 3.68%; in assay [7], 7.69%; in assay [8], -8.09%.

Take `COCC(C)N(C)C(=O)c1nc(S(C)(=O)=O)n2ccccc12` (stereo not given): the Percent Effect is -8.81% in assay [1]; 2.56% in assay [2]; -5.8% in [3]; -2.35% in the assay with Trypanosoma cruzi; -2.05% in assay [4]; -0.256% in assay [5]. Further, the Percent Effect in the assay listed under Homo sapiens is 24.6%; in assay [6], 5.26%; in assay [7], 8.43%; in assay [8] it was -0.536%.

`CN1CCC/C1=N\S(=O)(=O)c1ccc(NC(=O)c2ccc(F)cc2)cc1`: the Percent Effect in [1] is 1.02%; in [2], 26%; in assay [3], 3.66%; in the assay with Trypanosoma cruzi it was 6.34%; in assay [4], 28.5%; in [5], 9.82%. Besides, the Percent Effect in the assay listed under Homo sapiens is 14.2%; in [6], 5.88%; in [7], 28.2%; in assay [8], -9.94%.

As for `Cc1ccc(C(=O)N2CCC3(CC2)CC(N2CCCC2)C3)cc1`, the Percent Effect in assay [1] is -4.52%; in [2], 11.7%; in assay [3], 1.16%; in the assay on Trypanosoma cruzi, -0.75%; in assay [4], 1.83%; in assay [5] it was 7.12%. The Percent Effect is -12.1% in the assay filed under Homo sapiens, 8.7% in assay [6], 12.5% in assay [7] and -4.42% in assay [8].

As to `c1ccc2cc(OCCN3CCn4c(nnc4C4CC4)C3)ccc2c1`, the Percent Effect in assay [1] was -5.63%; in assay [2], -18.7%; in [3], -1.64%; with Trypanosoma cruzi, 1.61%; in assay [4], -5.32%; in assay [5], 4.33%. Moreover, the Percent Effect in the assay filed under Homo sapiens is -7.36%; in [6] it was 1.58%; in assay [7] it was -10.3%; in assay [8] it was -10.9%.

On to `Cc1[nH]ncc1C(=O)N1CCN(CC(O)C(C)(C)C)CC1` (stereo not given), for which the Percent Effect in [1] was -2.19%; in assay [2], 17.9%; in [3] it was -6.77%; in the assay on Trypanosoma cruzi it was 7.23%; in assay [4] it was -2.46%; in [5], 8.79%. Moreover, the Percent Effect is -1.39% in the assay listed under Homo sapiens, 6.22% in [6], 20.5% in [7] and -6.95% in assay [8].
